The record followed here is ChEMBL document CHEMBL3988442, “University of Dundee, Small-Polar-MMV Screening Library” (2021).

For some assays here: Results with a measured potency or affinity are listed apart.

Holding throughout (design): scale not given: direction of the effect not stated beside the values
In assay [1] the target is Protein translocase subunit SecA (Escherichia coli (strain K12)) (UniProt P10408). Put plainly: Assay to Identify E. coli SecA ATPase Inhibitors. The conditions noted are these: 30 µM. The assay is classed as functional.
Assay [2] deals with T1, Ubiquitin-activating enzyme e1, putative (Leishmania donovani (strain BPK282A1)) (UniProt E9BSI1).
T1 sequence (whole entry): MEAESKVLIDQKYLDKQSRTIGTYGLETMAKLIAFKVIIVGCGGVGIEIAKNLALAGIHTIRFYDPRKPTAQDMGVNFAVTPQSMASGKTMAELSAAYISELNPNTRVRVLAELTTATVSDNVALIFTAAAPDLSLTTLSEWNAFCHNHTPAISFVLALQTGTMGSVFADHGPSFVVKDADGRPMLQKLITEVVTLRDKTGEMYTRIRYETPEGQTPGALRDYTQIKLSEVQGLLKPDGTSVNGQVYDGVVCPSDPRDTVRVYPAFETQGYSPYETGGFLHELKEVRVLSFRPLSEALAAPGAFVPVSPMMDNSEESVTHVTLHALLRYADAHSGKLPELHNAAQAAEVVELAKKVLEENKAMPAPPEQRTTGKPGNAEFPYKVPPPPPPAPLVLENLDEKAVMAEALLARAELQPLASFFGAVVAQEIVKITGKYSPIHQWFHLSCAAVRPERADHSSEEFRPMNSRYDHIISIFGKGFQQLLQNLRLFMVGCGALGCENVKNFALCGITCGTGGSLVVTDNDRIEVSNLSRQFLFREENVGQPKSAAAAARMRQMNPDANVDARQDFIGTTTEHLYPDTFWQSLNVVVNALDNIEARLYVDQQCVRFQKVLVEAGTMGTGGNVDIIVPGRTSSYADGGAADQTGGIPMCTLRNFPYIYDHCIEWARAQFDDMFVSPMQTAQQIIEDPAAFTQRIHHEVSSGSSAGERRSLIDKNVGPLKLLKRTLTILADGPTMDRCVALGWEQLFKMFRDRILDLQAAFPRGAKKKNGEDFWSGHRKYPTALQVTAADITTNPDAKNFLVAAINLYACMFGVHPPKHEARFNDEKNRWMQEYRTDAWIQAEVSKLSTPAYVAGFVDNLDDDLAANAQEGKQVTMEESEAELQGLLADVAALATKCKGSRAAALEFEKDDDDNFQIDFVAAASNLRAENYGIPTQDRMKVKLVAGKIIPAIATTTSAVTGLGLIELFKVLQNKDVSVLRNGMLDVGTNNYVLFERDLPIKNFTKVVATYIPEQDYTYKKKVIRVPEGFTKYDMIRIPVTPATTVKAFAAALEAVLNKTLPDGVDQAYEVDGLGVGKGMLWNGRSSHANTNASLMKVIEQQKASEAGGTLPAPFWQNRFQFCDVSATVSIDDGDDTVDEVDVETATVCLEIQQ
The assay can be described thus: Leishmania donovani Ubiquitin Activating Enzyme (LdE1). It counts as functional. The conditions noted are these: 30 µM.

Assay [3] has as its target AMP-activated protein kinase, AMPK (Homo sapiens) (UniProt P54646+O43741+P54619+Q9UGJ0+Q9Y478+Q13131+Q9UGI9). Put plainly: AMP-dependent Kinase enzyme assay. An in vitro enzyme assay that detects ADP turnover that is directly proportional to AMPK activity. This uses naive AMPK that is activated during the assay with MK-8722. It counts as functional. The settings on record: 30 µM.

The target in assay [4] is Sialic acid-binding Ig-like lectin 9 (Homo sapiens) (UniProt Q9Y336). The assay can be described thus: Hs-Siglec9 ALPHAscreen SOP 20170721. The settings on record: 10 µM.
In the next assay the test system is Trypanosoma cruzi. Put plainly: Trypanosoma cruzi phosphomannomutase and mannose-1-phosphate guanylyltransferase assay. It counts as functional. The conditions noted are these: 10 µM.
For assay [5], the target named is T2, Arginase-2, mitochondrial (Homo sapiens) (UniProt P78540).
T2 sequence (whole entry): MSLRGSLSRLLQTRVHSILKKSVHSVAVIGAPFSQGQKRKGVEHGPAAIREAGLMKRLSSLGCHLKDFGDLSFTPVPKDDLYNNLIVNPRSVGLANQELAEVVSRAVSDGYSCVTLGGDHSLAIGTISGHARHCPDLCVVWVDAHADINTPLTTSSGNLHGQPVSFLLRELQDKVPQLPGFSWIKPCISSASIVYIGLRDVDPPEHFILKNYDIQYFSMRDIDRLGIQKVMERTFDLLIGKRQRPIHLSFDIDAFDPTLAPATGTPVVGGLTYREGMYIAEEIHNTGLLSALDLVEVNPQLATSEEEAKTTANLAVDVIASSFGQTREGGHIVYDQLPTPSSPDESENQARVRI
Put plainly: in vitro enzyme assay to detect the production of urea directly proportional to the activity of Arginase II. Also: in the data most compounds retested in dose-response had high values. The assay is classed as functional. The settings on record: 33.3 µM.

For assay [6], the target named is T3, Proteasome subunit beta (Trypanosoma cruzi) (UniProt O96673).
T3 sequence (whole entry): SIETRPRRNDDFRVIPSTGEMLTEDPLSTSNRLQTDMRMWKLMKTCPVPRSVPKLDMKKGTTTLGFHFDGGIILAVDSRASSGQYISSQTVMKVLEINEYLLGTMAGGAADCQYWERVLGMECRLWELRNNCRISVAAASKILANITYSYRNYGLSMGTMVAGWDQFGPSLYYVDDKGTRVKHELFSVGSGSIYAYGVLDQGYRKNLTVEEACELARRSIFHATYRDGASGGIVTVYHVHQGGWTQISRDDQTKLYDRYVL
The assay can be described thus: Trypanosoma cruzi proteasome chymotrypsin-like activity (TcProtChymo) assay. Also: in the data most compounds retested in dose-response had high values. The assay is classed as functional. The conditions noted are these: 9.37 µM.

The next assay is filed under the species Homo sapiens. Put plainly: To identify inhibition of the IFN signalling (Jak-Stat) pathway via expression of an eGFP reporter gene under the control of an IFN-stimulated response element (ISRE) containing MxA promoter. The assay is classed as functional. The settings on record: 30 µM.
In assay [7] the target is T4, Tyrosyl-tRNA synthetase, putative (Trypanosoma cruzi (strain CL Brener)) (UniProt Q4DSP6).
T4 sequence (whole entry): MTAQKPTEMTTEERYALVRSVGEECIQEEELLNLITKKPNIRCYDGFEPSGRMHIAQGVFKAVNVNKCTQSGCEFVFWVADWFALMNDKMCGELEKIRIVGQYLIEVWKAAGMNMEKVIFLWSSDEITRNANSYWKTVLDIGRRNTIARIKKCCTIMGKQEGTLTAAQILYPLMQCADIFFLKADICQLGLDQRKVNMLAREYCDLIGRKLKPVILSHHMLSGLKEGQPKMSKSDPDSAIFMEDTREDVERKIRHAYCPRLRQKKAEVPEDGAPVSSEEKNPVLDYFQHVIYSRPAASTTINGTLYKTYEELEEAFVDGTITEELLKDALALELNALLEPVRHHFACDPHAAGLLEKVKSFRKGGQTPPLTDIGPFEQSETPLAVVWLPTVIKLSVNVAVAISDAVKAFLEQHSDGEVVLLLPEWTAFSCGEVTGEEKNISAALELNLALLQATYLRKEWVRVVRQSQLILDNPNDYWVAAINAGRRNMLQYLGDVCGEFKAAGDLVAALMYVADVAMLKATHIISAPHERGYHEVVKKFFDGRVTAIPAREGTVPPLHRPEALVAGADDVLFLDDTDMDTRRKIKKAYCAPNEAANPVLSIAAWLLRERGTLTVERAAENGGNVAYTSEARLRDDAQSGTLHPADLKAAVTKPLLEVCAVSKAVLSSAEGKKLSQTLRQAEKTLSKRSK
The assay can be described thus: Trypanosoma cruzi tyrosyl tRNA synthetase (TcYRS) _High Tyrosine SOP. Also: in the data most compounds retested in dose-response had high values. The conditions noted are these: 30 µM. The assay is classed as functional.

Assay [8] concerns the target T4, Tyrosyl-tRNA synthetase, putative (Trypanosoma cruzi (strain CL Brener)). The assay can be described thus: Trypanosoma cruzi tyrosyl tRNA synthetase (TcYRS) SOP. The conditions noted are these: 30 µM. It counts as functional.
In assay [9] the target is Chromo domain-containing protein 1 (Saccharomyces cerevisiae (strain ATCC 204508 / S288c) (Baker's yeast)) (UniProt P32657). The assay can be described thus: ScCHD-1 Enzyme Inhibition Assay. Also: in the data most compounds retested in dose-response had high values. It counts as functional. The settings on record: 30 µM.
Sequence of Chromo domain-containing protein 1 (Saccharomyces cerevisiae (strain ATCC 204508 / S288c) (Baker's yeast)) (P32657 whole entry, the tested form may be a part): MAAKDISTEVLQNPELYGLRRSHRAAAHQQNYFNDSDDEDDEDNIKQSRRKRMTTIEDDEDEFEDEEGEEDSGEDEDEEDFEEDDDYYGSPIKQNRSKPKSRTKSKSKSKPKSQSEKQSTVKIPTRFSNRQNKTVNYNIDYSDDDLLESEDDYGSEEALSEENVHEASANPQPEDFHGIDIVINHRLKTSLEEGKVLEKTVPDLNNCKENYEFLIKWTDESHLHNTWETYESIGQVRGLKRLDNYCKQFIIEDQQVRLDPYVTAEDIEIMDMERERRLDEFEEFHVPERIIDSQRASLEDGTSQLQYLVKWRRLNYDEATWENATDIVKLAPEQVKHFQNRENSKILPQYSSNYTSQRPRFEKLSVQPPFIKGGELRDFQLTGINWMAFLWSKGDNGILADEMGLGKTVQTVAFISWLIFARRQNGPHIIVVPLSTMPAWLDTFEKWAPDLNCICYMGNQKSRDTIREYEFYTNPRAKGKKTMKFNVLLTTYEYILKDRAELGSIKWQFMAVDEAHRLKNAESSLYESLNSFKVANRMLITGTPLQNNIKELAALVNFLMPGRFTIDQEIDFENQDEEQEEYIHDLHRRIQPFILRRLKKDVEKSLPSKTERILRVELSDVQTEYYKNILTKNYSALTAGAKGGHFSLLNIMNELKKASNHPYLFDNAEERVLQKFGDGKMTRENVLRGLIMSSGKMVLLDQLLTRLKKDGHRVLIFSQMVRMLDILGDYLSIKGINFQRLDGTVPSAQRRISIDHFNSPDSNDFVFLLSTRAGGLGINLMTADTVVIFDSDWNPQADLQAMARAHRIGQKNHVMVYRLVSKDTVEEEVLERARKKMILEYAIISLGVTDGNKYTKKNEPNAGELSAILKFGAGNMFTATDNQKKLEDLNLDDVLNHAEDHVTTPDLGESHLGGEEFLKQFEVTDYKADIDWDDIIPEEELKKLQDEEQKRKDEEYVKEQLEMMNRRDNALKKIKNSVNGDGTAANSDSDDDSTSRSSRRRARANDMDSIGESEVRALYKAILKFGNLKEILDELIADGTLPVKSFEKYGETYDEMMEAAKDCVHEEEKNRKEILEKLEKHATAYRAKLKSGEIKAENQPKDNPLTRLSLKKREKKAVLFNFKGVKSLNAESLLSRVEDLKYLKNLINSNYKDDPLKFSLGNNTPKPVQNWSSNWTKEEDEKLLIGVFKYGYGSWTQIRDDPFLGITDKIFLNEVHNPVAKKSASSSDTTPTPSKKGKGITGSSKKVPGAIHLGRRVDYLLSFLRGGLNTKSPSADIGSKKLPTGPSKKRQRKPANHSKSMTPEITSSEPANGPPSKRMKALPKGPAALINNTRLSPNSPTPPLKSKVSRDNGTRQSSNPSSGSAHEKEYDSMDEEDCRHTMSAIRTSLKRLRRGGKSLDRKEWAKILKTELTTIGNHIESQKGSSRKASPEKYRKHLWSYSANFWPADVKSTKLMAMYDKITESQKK

Sequence of Protein translocase subunit SecA (Escherichia coli (strain K12)) (P10408 whole entry): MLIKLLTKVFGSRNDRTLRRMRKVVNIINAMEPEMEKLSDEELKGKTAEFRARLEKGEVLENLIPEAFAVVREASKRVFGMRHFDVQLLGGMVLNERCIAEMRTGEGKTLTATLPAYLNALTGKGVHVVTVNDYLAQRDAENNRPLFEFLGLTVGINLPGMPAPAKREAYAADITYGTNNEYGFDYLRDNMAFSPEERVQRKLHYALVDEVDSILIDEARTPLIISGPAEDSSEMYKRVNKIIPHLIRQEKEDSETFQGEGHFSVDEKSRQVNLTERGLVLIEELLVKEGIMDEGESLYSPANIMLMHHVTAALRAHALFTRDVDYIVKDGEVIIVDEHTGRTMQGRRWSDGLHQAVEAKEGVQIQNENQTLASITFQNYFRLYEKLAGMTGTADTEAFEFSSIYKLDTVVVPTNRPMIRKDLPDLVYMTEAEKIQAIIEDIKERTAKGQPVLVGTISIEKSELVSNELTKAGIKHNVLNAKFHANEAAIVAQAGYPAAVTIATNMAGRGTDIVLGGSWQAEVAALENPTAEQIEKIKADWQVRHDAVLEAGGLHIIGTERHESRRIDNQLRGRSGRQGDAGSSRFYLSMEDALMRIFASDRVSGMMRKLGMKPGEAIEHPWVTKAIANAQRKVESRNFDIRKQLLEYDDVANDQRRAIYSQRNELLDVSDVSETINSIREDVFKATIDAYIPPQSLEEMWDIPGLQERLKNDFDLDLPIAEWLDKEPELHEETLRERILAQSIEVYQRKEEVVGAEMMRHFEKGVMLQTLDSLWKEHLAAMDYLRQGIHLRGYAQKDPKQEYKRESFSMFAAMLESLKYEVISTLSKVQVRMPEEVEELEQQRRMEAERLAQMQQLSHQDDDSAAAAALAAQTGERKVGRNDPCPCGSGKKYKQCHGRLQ
Sequence of Sialic acid-binding Ig-like lectin 9 (Homo sapiens) (Q9Y336 whole entry): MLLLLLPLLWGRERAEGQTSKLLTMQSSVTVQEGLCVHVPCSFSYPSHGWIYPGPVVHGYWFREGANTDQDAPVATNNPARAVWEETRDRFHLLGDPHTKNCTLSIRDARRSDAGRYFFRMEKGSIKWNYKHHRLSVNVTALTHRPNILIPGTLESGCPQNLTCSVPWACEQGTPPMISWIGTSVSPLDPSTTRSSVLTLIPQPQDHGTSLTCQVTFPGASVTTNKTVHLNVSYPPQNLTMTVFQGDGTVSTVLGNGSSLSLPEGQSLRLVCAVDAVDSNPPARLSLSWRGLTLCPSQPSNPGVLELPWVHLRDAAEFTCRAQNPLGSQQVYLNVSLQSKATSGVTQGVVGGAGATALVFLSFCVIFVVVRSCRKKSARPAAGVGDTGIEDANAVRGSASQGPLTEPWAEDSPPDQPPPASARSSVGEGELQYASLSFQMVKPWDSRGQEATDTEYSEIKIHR

On to `O=C1NCCN1C1CCN(Cc2ccccn2)CC1`, for which the Percent Effect in [1] is -1.85%; in [2], 0%; in assay [3], -5.58%; in assay [4], 1.53%; in the assay with Trypanosoma cruzi, -2.12%; in assay [5], 1.91%. For the same compound, the Percent Effect in assay [6] was 8.62%; in the assay listed under Homo sapiens, 0.116%; in assay [7], 3.7%; in [8] it was 2.44%; in assay [9], -3.18%.

For `O=C(CN1CCCCC1Cn1cccn1)NC1CCN(C2CC2)CC1` (stereo not given), the Percent Effect is -0.952% in assay [1]; 0% in assay [2]; -4.99% in assay [3]; 6.13% in assay [4]; -1.16% in the assay with Trypanosoma cruzi; -4.29% in assay [5]. Also, the Percent Effect was 13.3% in assay [6]; 1.18% in the assay listed under Homo sapiens; 0.529% in assay [7]; 2.44% in [8]; -1.27% in assay [9].

For `CCn1ncc(CN2CCc3c(nc(-c4cccnc4)[nH]c3=O)C2)c1C`, the Percent Effect in assay [1] was -4.9%; in assay [2] it was 5.33%; in [3], 9.46%; in assay [4], 2.36%; in the assay on Trypanosoma cruzi, 7.87%; in assay [5] it was 0.699%. For the same compound, the Percent Effect in assay [6] is 10.3%; in the assay listed under Homo sapiens, 2.75%; in [7], 5.32%; in assay [8], 11.5%; in assay [9] it was -4.43%.

For `Cc1nn(CC(=O)N2CCCCC2Cn2cccn2)c(C)c1Cl` (stereo not given), the Percent Effect in assay [1] is -2.25%; in assay [2], 2.7%; in [3] it was 0.616%; in [4] it was -1.03%; in the assay with Trypanosoma cruzi, -4.3%; in [5] it was 2.92%. For the same compound, the Percent Effect in assay [6] was 14.4%; in the assay listed under Homo sapiens, 7.18%; in assay [7], 1.98%; in assay [8], 13.4%; in assay [9] it was -2.37%.

On to `Cc1cc(C)c(CNC(=O)NCc2ccc3c(c2)CCC3)c(=O)[nH]1`, for which the Percent Effect in assay [1] was -1.46%; in assay [2], 10.5%; in assay [3], -2.73%; in assay [4] it was 4%; in the assay on Trypanosoma cruzi, -3.38%; in [5], 4.6%. For the same compound, the Percent Effect was found to be 6.85% in assay [6]; 4.84% in the assay listed under Homo sapiens; 5.39% in [7]; 0% in assay [8]; 0.252% in assay [9].

For the compound `Cc1cnn(CC2CN(Cc3nnc(-c4occc4C)o3)CCO2)c1` (stereo not given), the Percent Effect in assay [1] is -3.52%; in assay [2], 10.8%; in assay [3], 142%; in assay [4], -3.99%; with Trypanosoma cruzi, 3.06%; in [5], -0.924%. The Percent Effect in assay [6] was -0.898%; in the assay listed under Homo sapiens it was 16%; in assay [7] it was 7.92%; in assay [8] it was 23.2%; in [9] it was -5.94%.

For `CCc1nnc(CN2CCN(C(=O)c3cc4ccccc4[nH]3)CC2)o1`, the Percent Effect was -3% in assay [1]; -2.6% in [2]; 2.79% in assay [3]; 2.32% in [4]; 8.91% in the assay on Trypanosoma cruzi; -1.47% in [5]. Also, the Percent Effect in assay [6] was 2.83%; in the assay filed under Homo sapiens, -20%; in [7], 1.91%; in assay [8], 2.35%; in assay [9] it was -14.7%.

As to `CN1CCCN(C(=O)NCc2csc(Br)c2)CC1`, the Percent Effect is -5.63% in assay [1]; 10.8% in [2]; -0.581% in assay [3]; 13.3% in [4]; 0.0929% with Trypanosoma cruzi; 3.88% in [5]. For the same compound, the Percent Effect in assay [6] was 3.05%; in the assay filed under Homo sapiens it was 15.4%; in assay [7] it was 6.93%; in assay [8], 18.3%; in assay [9], -0.533%.

`CC(C)Oc1ccccc1C1CC(=O)Nc2c1cnn2C` (stereo not given): the Percent Effect is -2.1% in [1]; -15.8% in [2]; 7.56% in assay [3]; 5.91% in assay [4]; -3.21% with Trypanosoma cruzi; -7.1% in assay [5]. The Percent Effect in assay [6] was 15.6%; in the assay filed under Homo sapiens, 15.6%; in [7], -2.13%; in assay [8], 2.6%; in [9], -0.488%.

`CSc1ccc(CNC(c2ccccc2)c2nccn2C)cc1` (stereo not given): the Percent Effect in assay [1] was -5.49%; in assay [2] it was 21.6%; in [3], -4%; in assay [4] it was 8.74%; in the assay on Trypanosoma cruzi, 7.71%; in [5] it was -2.77%. Moreover, the Percent Effect in assay [6] is 11.1%; in the assay listed under Homo sapiens, 24.1%; in assay [7], 10.9%; in assay [8], 30.5%; in [9], -6.68%.
